This is a sample that favours compounds with a hit; in the whole collection about 2.4% have one here.
POLI inh: blocks human DNA polymerase iota activity | Potency, µM (top dose mostly 115 µM), without a hit: at the highest dose activity, negative = inhibition, hits mostly inhibitors | Q9UNA4 | Pol iota fluorescent replication assay, 10 min | 1% of 390,000 active
Target sequence (Q9UNA4 whole entry, looked up): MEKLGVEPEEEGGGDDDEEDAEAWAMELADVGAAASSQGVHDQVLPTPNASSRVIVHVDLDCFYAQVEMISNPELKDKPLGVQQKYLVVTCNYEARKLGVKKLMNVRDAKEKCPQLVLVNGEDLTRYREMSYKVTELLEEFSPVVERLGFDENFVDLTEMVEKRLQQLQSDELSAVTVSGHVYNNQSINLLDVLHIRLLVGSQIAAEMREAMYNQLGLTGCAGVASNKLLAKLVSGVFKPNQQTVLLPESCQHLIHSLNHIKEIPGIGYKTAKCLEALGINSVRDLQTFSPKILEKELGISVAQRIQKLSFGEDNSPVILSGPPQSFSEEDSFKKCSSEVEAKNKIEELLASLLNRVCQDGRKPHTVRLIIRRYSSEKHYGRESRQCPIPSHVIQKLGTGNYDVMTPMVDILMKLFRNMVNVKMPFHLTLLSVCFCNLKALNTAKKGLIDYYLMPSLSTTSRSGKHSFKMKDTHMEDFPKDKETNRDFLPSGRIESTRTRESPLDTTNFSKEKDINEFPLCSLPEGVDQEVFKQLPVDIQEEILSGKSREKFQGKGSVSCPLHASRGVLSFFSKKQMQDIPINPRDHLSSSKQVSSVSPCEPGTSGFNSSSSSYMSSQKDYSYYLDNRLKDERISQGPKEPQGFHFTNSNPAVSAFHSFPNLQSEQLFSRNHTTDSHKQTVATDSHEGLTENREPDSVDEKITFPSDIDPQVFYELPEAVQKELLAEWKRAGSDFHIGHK
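Pol iota at 10 nM preincubated 15 min with compounds at room temperature; reaction started with fluorescent substrate, 50 nM final. Fluorescence read kinetically at 0 and 10 min; buffer-only wells as negative control.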
POLB inh: blocks human DNA polymerase beta activity. 1.3% of 340,000 active. Pol beta primer extension/strand displacement, fluorescence kinetic. Potency, µM (top dose mostly 114 µM), for inactives: top-dose activity change, negative = inhibition, most hits filed as inhibitors; also: % is scaled to controls: 0 for no effect and ±100 for the full control effect
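Human Pol beta at 10 nM; strand-displacement substrate 50 nM final. Compound exposure 15 min at room temperature before start, reaction 10 min at room temperature.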
FEN1 inh-1: inhibitors of human flap endonuclease 1; P39748; Recombinant FEN1 flap cleavage, fluorescence, 15 min; Potency, µM (top dose mostly 114 µM), for the others: at the top dose activity change, negative = inhibition, most hits filed as inhibitors; 0.35% of 390,000 active; AID 588795; also: % is scaled to controls: 0 for no effect and ±100 for the full control effect; nearly all actives have a fitted effect of over 65% in size
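Read-out was taken twice, immediately and after 15 min, following addition of 50 nM substrate to 10 nM FEN1 that had sat with test compound for 15 min at room temperature. Curves came from a four-parameter Hill model.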
Pol eta inh-1: inhibitors of human DNA polymerase eta; Q9Y253; AID 588591; 1.2% of 390,000 active; recombinant Pol eta, fluorescent DNA replication assay; Potency, µM (titrated, usually from 114 µM), for the others: top-dose activity change, negative = inhibition, hits mostly inhibitors; also: % is scaled to controls: 0 for no effect and ±100 for the full control effect
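Pol eta (10 nM) was preincubated with compounds for 15 min at room temperature, after which fluorescent replication substrate (50 nM final) was added to start the reaction. Fluorescence was read kinetically at 0 and 10 min.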
Pol kappa inh-1: blocks human DNA polymerase kappa activity | purified Pol kappa, fluorescent DNA synthesis assay, 10 min | Potency, µM (highest dose often 107 µM), for the others: at the top dose activity, negative = inhibition, most hits filed as inhibitors | 0.53% of 400,000 active | AID 588579; also: % is scaled to controls: 0 for no effect and ±100 for the full control effect
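First, compounds were pin-transferred onto 10 nM Pol kappa. After 15 min at room temperature, substrate was added to 50 nM final. Fluorescence was then measured kinetically at 0 and 10 min.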
WRN inhibitor: blocks human WRN helicase | Q14191 | WRN helicase unwinding, fluorescent forked duplex, kinetic | Potency, µM (highest dose often 114 µM), for the others: at the top dose activity change, negative = inhibition, usual class: inhibitors | 0.46% of 360,000 active | AID 651768; also: % is scaled to controls: 0 for no effect and ±100 for the full control effect; nearly all actives have a fitted effect of over 55% in size
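Kinetic fluorescence helicase assay: unwinding of a quenched forked DNA duplex (100 nM final) with 2 mM ATP final raises red fluorescence (525/598 nm). Compounds sat 15 min at room temperature with 20 nM WRN beforehand.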
PGK validate: blocks T. brucei phosphoglycerate kinase; TbPGK coupled GAPDH assay, Kinase-Glo luminescence; 79% of 500 active; shares compounds with Pol kappa inh-1; Potency, µM (highest dose often 57.5 µM), inactives show at the top dose activity change, negative = inhibition, actives largely listed as inhibitors; also: % is scaled to controls: 0 for no effect and ±100 for the full control effect; nearly all actives have a fitted effect of over 65% in size
POLI cherry-pick: Inhibitors of human DNA polymerase iota, confirmation; Pol iota primer extension, TAMRA/BHQ fluorescence; 77% of 1,500 active; shares compounds with Pol kappa inh-1; Potency, µM, most hits filed as inhibitors
Pol kappa inh-2: Pol kappa (human) inhibition, cherry-pick confirmation. shares compounds with Pol eta inh-1. purified Pol-kappa, fluorescent strand-displacement substrate. Potency, µM, actives largely listed as inhibitors. 76% of 920 active
Pol eta inh-2: confirmation of human DNA polymerase eta inhibitors; shares compounds with Pol eta inh-1; Pol eta primer extension, TAMRA/BHQ fluorescence, 10 min; Potency, µM, hits mostly inhibitors; 64% of 2,600 active; AID 720502
FEN1 inh-2: confirmation of human FEN1 inhibitors | shares compounds with FEN1 inh-1 | FEN1 flap cleavage, TAMRA/BHQ2 fluorogenic DNA substrate | Potency, µM, most hits filed as inhibitors | 79% of 880 active | AID 720498; also: nearly all actives have a fitted effect of over 60% in size
An asterisk follows results filed as active; ? = inconclusive; . = not tested or not shown; [ ] = remark or other dose. Calls follow the shape of the dose curve; as a rule, active = well fitted curve in the direction sought with a large enough effect; inconclusive = small, poorly fitted or top-dose-only effect, or another doubt; inactive = no such curve, though single readings can be large; an effect the other way counts as inactive or inconclusive. Potency is read from the fitted curve at half-maximal effect.

SMILES	POLI inh	POLB inh	FEN1 inh-1	Pol eta inh-1	Pol kappa inh-1	WRN inhibitor	POLI cherry-pick	Pol eta inh-2	FEN1 inh-2	others
O=C(O)c1cc(N/N=C/c2ccncc2)ccc1Cl	13%	5%	5%	4%	-14%	-14%	.	.	.
CN(C)c1ccc(C=C2SC(=S)NC2=O)cc1	?	.	-34%	?	-22%	?	.	.	?
O=C(O)C(Cc1ccc2c(c1)oc1ccccc12)NCP(=O)(O)O (stereo not drawn)	.	.	.	.	15%[60.1 µM]	.	.	.	.
Nc1cccc2c(O)cc(S(=O)(=O)O)cc12	3.2µM*	.	8.9µM*	2.8µM*	8.9µM*	?	6.7*	6*	43*	PGK validate=5.2µM*;Pol kappa inh-2=2.7*
C/C(=N/NC(=O)c1cc(-c2cccc([N+](=O)[O-])c2)n[nH]1)c1cccc(O)c1	-25%	21%	-13%	-6%	3%	-1%	.	.	.
COc1cc2c(oc(=O)c3cc(C)cc(OC)c32)c2c(C3OC(C)C(O)C(C)(O)C3O)ccc(O)c12 (stereo not drawn)	14µM*	.	3.5µM*	4µM*	40µM*	?	30*	21*	0.85*
O=C(Cc1ccc(Oc2ccccc2)cc1)NO	38%	.	-16%	.	-18%	.	.	.	.
Cc1cc2nc3c(=O)[nH]c(=O)[nH]c3nc2c([N+](=O)[O-])c1N	?	35µM*	45µM*	3.5µM*	28µM*	50µM*	24*	21*	38*	Pol kappa inh-2=17*
Cc1cccc(NC(=O)c2sc(-n3nc(C)c(Cc4ccc5c(c4)OCO5)c3C)nc2C)c1C	5%	19%	-2%	-26%	-2%	.	.	.	.
CC(=O)Nc1sc2c(c1-c1nc3ccccc3s1)CCCNC2	.	.	.	.	.	.	?	.	34*
CCOc1cc(/C=C2/NC(=S)NC2=O)ccc1OCc1ccc([N+](=O)[O-])cc1	?	?	-5%	?	-4%	-28%[57.1 µM]	?	.	.
Cc1nnc(N2CCN(C(=O)Nc3cc(F)ccc3F)CC2)c2nn(-c3ccc(Cl)cc3)c(C)c12	5%	?	-20%	.	-19%	.	.	.	.
O=C1c2ccccc2C(=O)c2c1ccc(O)c2O	-19%	.	7.9µM*	?	?	?	?	76*	7.6*	PGK validate=?
COc1ccc(/C=N/Nc2cc(C)nc3ccc(OC)cc23)c(OC)c1	?	32µM*	22µM*	?	?	13µM*	38*	48*	19*
Cc1nc(S/C(=C/c2ccc(-c3ccc(C(=O)O)cc3)o2)C(=O)O)n[nH]1	-95%	35µM*	?	18µM*	?	-18%[11.6 µM]	42*	19*	48*
Cc1ccc(NC(=O)CN2C(=O)S/C(=C\c3cc(Cl)c(OCC(=O)O)c(Cl)c3)C2=O)cc1	?	40µM*	45µM*	25µM*	-14%	-11%[11.6 µM]	42*	48*	76*	PGK validate=5.8µM*
Oc1ccc(CCNc2c3ccccc3nc3ccccc23)cc1O	40µM*	7.1µM*	18µM*	?	?	50µM*	75*	.	3*
Cc1cccc(NC(=O)C(=O)NNC(=O)c2ccc(C(C)(C)C)cc2)c1	53%	-27%	9%	-24%	-10%	6%	.	.	.
COc1ccc(C(=O)OCc2cc(=O)n3nc(-c4cccs4)sc3n2)cc1	?	?	4%	?	-7%	.	.	?	.
O=c1nc2c(O)cccn2c2c1c(=O)[nH]c1ccccc12	?	?	56µM*	?	?	?	42*	.	34*
COc1ccc(/C=N/Nc2cc(C)nc3ccc(Br)cc23)cc1	-29%	-4%	?	-15%	-21%	-14%[11.6 µM]	.	.	?
CN(C(=O)c1ccc(OCC=C(c2ccccc2)c2ccccc2)cc1)c1ccccc1I	-3%	.	-1%	.	-10%	.	.	.	.
O=C(COC(=O)c1ccc([N+](=O)[O-])o1)NC1CCCCC1	79µM*	.	?	?	-21%	-2%[11.6 µM]	?	?	6.7*
O=C(CCN1C(=O)/C(=C\C=C\c2ccccc2)SC1=S)Nc1ccc(C(=O)O)cc1	?	20µM*	-19%	28µM*	?	56µM*	27*	85*	?
COc1ccc(-c2onc(C)c2C)cc1S(=O)(=O)Nc1cccc(C#N)c1	-14%	6%	6%	-2%	4%	.	.	.	.
SMILES	POLI inh	POLB inh	FEN1 inh-1	Pol eta inh-1	Pol kappa inh-1	WRN inhibitor	POLI cherry-pick	Pol eta inh-2	FEN1 inh-2	others
O=C(Nc1ccc2nc(SCC(=O)N3CCCc4ccccc43)sc2c1)c1ccccc1	?	?	?	-3%	?	.	.	.	.
CN(C)c1ccc(-c2nc3ccccn3c2/N=C/c2ccc(Br)cc2)cc1	5%	-1%	6%	-12%	-11%	?	.	.	.	PGK validate=?
CCN(CC)c1ccc2nc3ccc(N)cc3[n+](-c3ccccc3)c2c1	79µM*	.	45µM*	?	22µM*	4.7µM*	19*	76*	48*	PGK validate=13µM*;Pol kappa inh-2=47*
O=C(CN1C(=O)/C(=C/c2ccco2)SC1=S)Nc1ccc(C(=O)O)c(O)c1	-14%	11µM*	3%	3.5µM*	-8%	35µM*	15*	6.7*	27*	PGK validate=33µM*
NS(=O)(=O)c1ccc(N=Nc2c[nH]c(=O)c(O)c2)cc1	14µM*	?	?	22µM*	?	?	.	54*	?	PGK validate=18µM*
O=C(O)c1ccc(N2C(=O)c3cccc4c(C(=O)O)ccc(c34)C2=O)cc1	8.9µM*	6.3µM*	50µM*	3.5µM*	20µM*	50µM*	15*	3.4*	21*	PGK validate=16µM*
O=C1COc2ccc(C(=O)COC(=O)/C=C/c3ccc(Br)o3)cc2N1	20µM*	.	?	1.6µM*	18µM*	35µM*	21*	67*	?
Cn1c(=O)c(C(=O)COC(=O)c2cc(C3CC3)nc3ccccc23)c(N)n(Cc2ccccc2)c1=O	5%	32%	?	-4%	-7%	-2%	.	.	.

Screening results as filed in PubChem BioAssay.
